From PubChem BioAssay (EPA / NIEHS) come the findings set out here.

Molecules are shown by their SMILES. Records with an inconclusive call do not appear. Calls of active or inactive are those of the source. Rule for the calls, unless noted: active = hit-call score of the fitted dose curve at least 0.9, where 1 is the maximum; inactive = score below 0.9.

The nature of assay [1]: ACEA_ER_80hr: ACEA Biosciences xCELLigence Real-Time Cell Analysis on Estrogen Receptor Agonism for Proliferation (AID 2282667; active = hit-call score of the fitted dose curve at least 0.9, where 1 is the maximum). The settings on record: T47D proliferation, impedance (xCELLigence), 80 h. Summed up: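 Real-time electrical impedance tracked growth of the human breast line T47D, with the 80 h post-dosing value used. Dosing spanned eight 1:4 steps down from a 100 uM final top concentration, run in duplicate.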

Assay [2] in a line: ATG_CRE_CIS: Attagene CIS-FACTORIAL HepG2 Assay for human cAMP Responsive Element (CRE) binding protein 3 (AID 2282926). Conditions: HepG2 CRE cis-reporter, Attagene multiplexed mRNA; actives raise or lower the signal. Summed up:
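Assay format: transient reporter transfection of HepG2, 24 h treatment, total RNA isolation with DNase I step. Reporter abundance read by fluorescence after PCR and capillary separation; DMSO-normalised gain or loss fitting.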

Assay [3] concerns the target CCAAT/enhancer-binding protein beta (Homo sapiens) (UniProt P17676). In words: ATG_C_EBP_CIS: Attagene CIS-FACTORIAL HepG2 Assay for human CCAAT/Enhancer Binding Protein (C/EBP) beta (AID 2282927). The settings on record: HepG2 Attagene cis-factorial transcription factor reporter; actives raise or lower the signal. Summed up: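 HepG2, transient MRTU transfection, 24 h treatment. RT-PCR plus CE fluorescence; DMSO negative control, bidirectional fit.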

Assay [4] in a line: ATG_CMV_CIS: Attagene CIS-FACTORIAL HepG2 Assay for human CMV (Internal Marker) (AID 2282928).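 Note: endpoint acts as a background internal control marker rather than a target.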 The settings on record: HepG2 CMV promoter reporter, transcription factor profiling; actives raise or lower the signal. Summed up: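 Reporter transcripts from transfected HepG2 cells are isolated after 24 h of chemical dosing, reverse-transcribed and amplified. Fragments labeled with 6-FAM are cut with HpaI and quantified by capillary electrophoresis; DMSO defines baseline.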

Assay [5] in a line: ATG_DR4_LXR_CIS: Attagene CIS-FACTORIAL HepG2 Assay for human Liver X Receptor (LXR), DR4 submotif (AID 2282929). The settings on record: HepG2 Attagene DR4 cis-reporter, mRNA transcription; actives raise or lower the signal. Summed up:
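Fluorescence intensity of labelled reporter cDNA fragments, separated by capillary electrophoresis, gives the signal. HepG2 cells bearing cis-regulated reporter constructs were treated 24 h; activity fitted bidirectionally relative to DMSO negative control.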

The target of assay [6] is Aryl hydrocarbon receptor (Homo sapiens) (UniProt P35869). The assay can be described thus: ATG_Ahr_CIS: Attagene CIS-FACTORIAL HepG2 Assay for human Aryl Hydrocarbon Receptor (Ahr) (AID 2282930). The settings on record: HepG2 AhR cis-factorial reporter transcription; actives raise or lower the signal. The gist of the method:
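Endogenous factor activity is tracked through cis-promoter reporter units transfected into HepG2 cells. Transcript levels at 24 h are read by fluorescent RT-PCR and capillary electrophoresis, with activity in either direction scored relative to DMSO.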

Assay [7] is described as follows: ATG_AP_1_CIS: Attagene CIS-FACTORIAL HepG2 Assay for human Activator Protein 1 (AP-1) (AID 2282931). Conditions: HepG2 Attagene cis-factorial AP-1 reporter mRNA; actives raise or lower the signal. Summed up: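 Multiplexed HepG2 reporter assay, 24 h dosing. mRNA induction detected by RT-PCR plus capillary electrophoresis. Activity fitted in both directions against DMSO.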

A short description of assay [8]: ATG_AP_2_CIS: Attagene CIS-FACTORIAL HepG2 Assay for human Activator Protein 2 (AP-2) (AID 2282932). The settings on record: HepG2 AP-2 cis-reporter, Attagene transcription factor profiling; actives raise or lower the signal. Summed up:
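Read-out: fluorescent reporter mRNA via RT-PCR and capillary electrophoresis, 24 h post-dose in transiently transfected HepG2. Endogenous factors drive cis-promoter reporters; gain or loss of signal fitted bidirectionally against DMSO.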

A short description of assay [9]: ATG_BRE_CIS: Attagene CIS-FACTORIAL HepG2 Assay for human Bone Morphogenetic Protein (BMP) Response Element (BRE) (AID 2282933). The settings on record: HepG2 BMP response element reporter, Attagene transcription factor profiling; actives raise or lower the signal. The gist of the method: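 Endogenous transcription factor activity at a BMP response element was monitored in transfected HepG2 cells 24 h after dosing. Fluorescent RT-PCR products were resolved by capillary electrophoresis, and activity was fitted in both directions versus DMSO.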

The target in assay [10] is Retinoic acid receptor alpha (Homo sapiens) (UniProt P10276). In words: ATG_DR5_RAR_CIS: Attagene CIS-FACTORIAL HepG2 Assay for human Retinoic Acid Receptor Alpha (RARE), DR5 submotif (AID 2282934). Conditions: HepG2 Attagene cis-factorial RARE DR5 reporter, mRNA; actives raise or lower the signal. Summed up: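 After 24 h of chemical exposure, transiently transfected HepG2 cells were lysed for total RNA; the DR5-regulated reporter transcript was quantified via RT-PCR and capillary electrophoresis, with activity fitted bidirectionally against DMSO.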

Assay [11] concerns the target Transcription factor E2F1 (Homo sapiens) (UniProt Q01094). In words: ATG_E2F_CIS: Attagene CIS-FACTORIAL HepG2 Assay for human E2F Transcription Factor 1 (AID 2282935). The settings on record: HepG2 Attagene cis-reporter, E2F reporter RNA transcripts; actives raise or lower the signal. Summed up: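 Transient MRTU transfection of HepG2; 24 h compound exposure; RNA → oligo(dT) RT → PCR → FAM label → HpaI cut → CE fluorescence. Gain/loss of signal fit against DMSO.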

Assay [12] in a line: ATG_E_Box_CIS: Attagene CIS-FACTORIAL HepG2 Assay for human Enhancer Box (E-box) (AID 2282936). The settings on record: HepG2 E-box cis-reporter transcription, actives raise or lower the signal. Summed up:
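Transiently transfected HepG2, endogenous TF-driven reporters, 24 h dosing. Readout: RT-PCR plus capillary electrophoresis of fluorescent reporter fragments. Gain or loss of signal fitted bidirectionally against DMSO baseline.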

Assay [13] is described as follows: ATG_M_61_CIS: Attagene CIS-FACTORIAL HepG2 Assay for M61 Transcription Factor (Internal Marker) (AID 2282937). Conditions: HepG2 Attagene CIS-FACTORIAL M61 internal marker reporter; actives raise or lower the signal. The gist of the method:
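Endogenous transcription factor activity in HepG2 is read through transiently transfected cis-element reporter units. After 24 h dosing, RNA undergoes reverse transcription, PCR and primer extension with 6-FAM before capillary electrophoresis; DMSO-referenced bidirectional fit.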

Assay [14] in a line: ATG_EGR_CIS: Attagene CIS-FACTORIAL HepG2 Assay for human Early Growth Response 1 (EGR1) (AID 2282938). Conditions: HepG2 Attagene CIS-FACTORIAL EGR reporter mRNA; actives raise or lower the signal. The gist of the method: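 Activity is taken as induction or loss of reporter mRNA versus DMSO, fitted bidirectionally. Transcripts from cis-regulated reporter units in transiently transfected HepG2 were measured after 24 h by RT-PCR with capillary electrophoresis.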

Assay [15] is described as follows: ATG_M_19_CIS: Attagene CIS-FACTORIAL HepG2 Assay for M19 Transcription Factor (Internal Marker) (AID 2282939). The settings on record: HepG2 Attagene CIS-FACTORIAL M19 internal marker reporter; actives raise or lower the signal. The gist of the method: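 Background-control endpoint from a multiplexed HepG2 reporter panel. Cells carrying cis-regulated reporter constructs are treated 24 h, then reporter transcripts are amplified, fluorescently labelled and sized by capillary electrophoresis. DMSO defines baseline.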

Assay [16] can be described thus: ATG_ERE_CIS: Attagene CIS-FACTORIAL HepG2 Assay for Estrogen Response Element (ERE) (AID 2282940). Conditions: HepG2 ERE cis-reporter, Attagene RNA transcript; actives raise or lower the signal. The gist of the method: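 Cells used were human hepatoma HepG2, transfected with multiple reporter transcription units under cis-regulatory promoters. Reporter mRNA, read 24 h post-dosing via fluorescent RT-PCR products on capillary electrophoresis, was fitted bidirectionally relative to DMSO.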

The nature of assay [17]: ATG_Ets_CIS: Attagene CIS-FACTORIAL HepG2 Assay for human Erythroblast Transformation Specific (ETS) (AID 2282941). Conditions: HepG2 ETS cis-reporter transcription, actives raise or lower the signal. The gist of the method:
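Bidirectional fit versus DMSO of reporter mRNA signal, detected by RT-PCR and capillary electrophoresis in HepG2 cells transiently transfected with cis-element reporters and dosed 24 h.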

In assay [18] the target is Hepatocyte nuclear factor 3-beta (Homo sapiens) (UniProt Q9Y261). The assay can be described thus: ATG_FoxA2_CIS: Attagene CIS-FACTORIAL HepG2 Assay for human Forkhead box A2 (FOXA2) (AID 2282942). The settings on record: HepG2 cis-reporter transcription factor activity, 24 h; actives raise or lower the signal. Summed up:
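Reporter transcript induction is measured by fluorescence after capillary electrophoresis of RT-PCR products from HepG2 cells exposed 24 h. Cis-regulated reporter units report endogenous factor activity; curves fitted both directions against DMSO.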

Assay [19] in a line: ATG_FoxO_CIS: Attagene CIS-FACTORIAL HepG2 Assay for human Forkhead box O (FoxO) (AID 2282943). The settings on record: HepG2 Attagene cis-reporter, FoxO element, mRNA; actives raise or lower the signal. The gist of the method: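 Transfected HepG2 reporter cells exposed to test chemical for 24 h; reporter RNA measured by reverse transcription, PCR and fluorescent capillary electrophoresis; curves fitted for increases and decreases against DMSO.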

Assay [20] in a line: ATG_GATA_CIS: Attagene CIS-FACTORIAL HepG2 Assay for human GATA Binding Protein (AID 2282944). Conditions: HepG2 GATA cis-element reporter, Attagene multiplex mRNA; actives raise or lower the signal. Summed up:
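Endogenous transcription factor activity was captured through cis-promoter-driven reporters in transfected HepG2 cells. After 24 h exposure, reporter transcripts were quantified by RT-PCR with fluorescent capillary electrophoresis, and responses fitted both directions against DMSO.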

Chain of CCAAT/enhancer-binding protein beta (Homo sapiens) (P17676 whole entry, looked up): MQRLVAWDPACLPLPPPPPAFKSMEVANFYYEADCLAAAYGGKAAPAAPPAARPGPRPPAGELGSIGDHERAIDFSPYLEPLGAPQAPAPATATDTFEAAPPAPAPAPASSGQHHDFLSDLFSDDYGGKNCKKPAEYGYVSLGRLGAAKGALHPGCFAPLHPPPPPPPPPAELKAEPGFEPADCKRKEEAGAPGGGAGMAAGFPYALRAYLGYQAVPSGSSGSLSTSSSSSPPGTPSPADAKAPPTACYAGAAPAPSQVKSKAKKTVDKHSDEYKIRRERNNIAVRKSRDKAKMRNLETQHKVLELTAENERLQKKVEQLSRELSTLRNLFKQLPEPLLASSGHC
Chain of Hepatocyte nuclear factor 3-beta (Homo sapiens) (Q9Y261 whole entry, looked up): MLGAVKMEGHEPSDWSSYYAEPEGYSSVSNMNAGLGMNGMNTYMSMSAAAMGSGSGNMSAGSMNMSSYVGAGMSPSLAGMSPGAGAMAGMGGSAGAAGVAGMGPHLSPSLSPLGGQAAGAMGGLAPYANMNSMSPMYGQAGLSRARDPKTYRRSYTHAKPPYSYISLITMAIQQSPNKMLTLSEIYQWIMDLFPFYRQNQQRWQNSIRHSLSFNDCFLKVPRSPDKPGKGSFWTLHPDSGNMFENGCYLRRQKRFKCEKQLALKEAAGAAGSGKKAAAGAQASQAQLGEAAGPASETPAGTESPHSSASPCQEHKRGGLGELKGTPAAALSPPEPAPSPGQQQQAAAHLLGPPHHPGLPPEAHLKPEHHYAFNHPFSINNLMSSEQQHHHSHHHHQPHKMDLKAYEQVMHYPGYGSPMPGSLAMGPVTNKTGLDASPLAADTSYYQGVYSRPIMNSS
Chain of Aryl hydrocarbon receptor (Homo sapiens) (P35869 whole entry, looked up): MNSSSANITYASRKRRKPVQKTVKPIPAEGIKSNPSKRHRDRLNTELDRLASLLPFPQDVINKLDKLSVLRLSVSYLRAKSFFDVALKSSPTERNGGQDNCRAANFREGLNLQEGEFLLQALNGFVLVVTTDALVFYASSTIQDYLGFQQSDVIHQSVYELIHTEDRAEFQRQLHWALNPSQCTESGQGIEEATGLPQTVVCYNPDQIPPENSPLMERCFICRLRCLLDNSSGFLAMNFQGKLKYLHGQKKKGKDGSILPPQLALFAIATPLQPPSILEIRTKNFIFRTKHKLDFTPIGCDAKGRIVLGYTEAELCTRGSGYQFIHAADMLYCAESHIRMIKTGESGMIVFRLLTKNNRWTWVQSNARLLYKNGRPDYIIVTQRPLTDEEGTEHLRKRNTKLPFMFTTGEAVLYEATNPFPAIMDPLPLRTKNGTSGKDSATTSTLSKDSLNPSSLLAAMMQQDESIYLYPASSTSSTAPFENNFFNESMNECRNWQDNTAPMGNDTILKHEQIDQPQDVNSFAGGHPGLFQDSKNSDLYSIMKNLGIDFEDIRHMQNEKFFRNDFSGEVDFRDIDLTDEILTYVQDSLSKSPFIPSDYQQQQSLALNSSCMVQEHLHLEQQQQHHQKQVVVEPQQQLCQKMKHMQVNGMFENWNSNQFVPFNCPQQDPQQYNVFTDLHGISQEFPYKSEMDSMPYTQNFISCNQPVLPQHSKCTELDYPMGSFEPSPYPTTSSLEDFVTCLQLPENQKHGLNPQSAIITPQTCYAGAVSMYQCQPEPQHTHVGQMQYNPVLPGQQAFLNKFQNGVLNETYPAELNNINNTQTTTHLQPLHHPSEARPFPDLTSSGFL
Chain of Transcription factor E2F1 (Homo sapiens) (Q01094 whole entry, looked up): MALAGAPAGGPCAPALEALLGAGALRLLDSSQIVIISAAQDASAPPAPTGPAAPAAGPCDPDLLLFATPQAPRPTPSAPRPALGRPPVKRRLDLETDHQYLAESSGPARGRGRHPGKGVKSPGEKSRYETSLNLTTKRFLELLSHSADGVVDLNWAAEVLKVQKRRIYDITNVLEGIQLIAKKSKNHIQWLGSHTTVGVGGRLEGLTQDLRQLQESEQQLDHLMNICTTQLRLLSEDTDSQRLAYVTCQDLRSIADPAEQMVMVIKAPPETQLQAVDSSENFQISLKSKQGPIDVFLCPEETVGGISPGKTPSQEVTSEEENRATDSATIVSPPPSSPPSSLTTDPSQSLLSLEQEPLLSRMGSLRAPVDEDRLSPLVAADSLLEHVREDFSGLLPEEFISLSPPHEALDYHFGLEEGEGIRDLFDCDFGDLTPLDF
Chain of Retinoic acid receptor alpha (Homo sapiens) (P10276 whole entry, looked up): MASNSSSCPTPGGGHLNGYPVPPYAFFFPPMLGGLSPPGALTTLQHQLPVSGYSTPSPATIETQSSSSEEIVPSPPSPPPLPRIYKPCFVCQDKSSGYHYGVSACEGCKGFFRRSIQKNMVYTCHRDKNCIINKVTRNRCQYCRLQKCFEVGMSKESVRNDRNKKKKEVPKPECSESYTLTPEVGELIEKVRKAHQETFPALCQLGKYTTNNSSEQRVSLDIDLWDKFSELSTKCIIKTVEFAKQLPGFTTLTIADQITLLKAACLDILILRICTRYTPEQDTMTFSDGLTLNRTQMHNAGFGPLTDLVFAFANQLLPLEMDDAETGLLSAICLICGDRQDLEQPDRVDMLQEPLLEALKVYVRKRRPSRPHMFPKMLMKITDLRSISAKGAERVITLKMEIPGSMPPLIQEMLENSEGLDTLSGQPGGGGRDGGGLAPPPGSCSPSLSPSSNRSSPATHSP

Consider `CCc1cccc(CC)c1`, for which the compound was classed as inactive in assay [1], in assay [2], in assay [3], in assay [4], in [5] and in [6]. In addition, the compound was called inactive in assay [7], in assay [8], in assay [9], in assay [10], in [11] and in [12]. Besides, the result in [13], in assay [14], in assay [15], in assay [16], in assay [17] and in assay [18] was inactive. Moreover, the result in [19] and in assay [20] was inactive.
As to `CC1=NN(c2ccc(S(=O)(=O)O)cc2)C(=O)C1N=Nc1ccccc1` (stereo not given), the call in [1], in assay [2], in [3], in [4], in assay [5] and in [7] was inactive. Moreover, the outcome in assay [8], in assay [9], in [10], in [11], in [12] and in assay [13] was inactive. Also, the call in assay [14], in assay [15], in assay [16], in [17], in assay [18] and in assay [19] was inactive. Besides, in assay [20], the outcome was inactive. Besides, in assay [6], the AC50 is 10.7 µM (active).
In the case of `NC(=O)Nc1ccccc1`, the outcome in [1], in [2], in assay [3], in [4], in assay [5] and in assay [6] was inactive. The call in assay [7], in assay [8], in [9], in assay [10], in [11] and in assay [12] was inactive. Further, the compound was classed as inactive in [13], in assay [14], in [15], in assay [16], in assay [17] and in assay [18]. The result in assay [19] and in assay [20] was inactive.
Take `CC(=O)C(C)C`: the call in assay [1], in assay [2], in [3], in assay [4], in assay [5] and in assay [6] was inactive. The result in assay [7], in assay [8], in assay [9], in [10], in assay [11] and in assay [12] was inactive. For the same compound, the result in assay [13], in [14], in assay [15], in assay [16], in assay [17] and in assay [18] was inactive. Further, the call in assay [19] and in assay [20] was inactive.
In the case of `CC(C)CCOCc1ccccc1`, the call in assay [1], in [2], in assay [3], in assay [4], in assay [5] and in assay [6] was inactive. Moreover, the compound was called inactive in assay [7], in assay [8], in assay [9], in assay [10], in assay [11] and in assay [12]. The compound was called inactive in assay [13], in assay [14], in [15], in [16], in assay [17] and in assay [18]. Further, the compound was classed as inactive in assay [19] and in [20].
Take `C=Cc1cccc(C)c1`: the compound was classed as inactive in assay [1], in assay [2], in [3], in [4], in assay [5] and in assay [6]. Further, the compound was called inactive in [8], in assay [9], in assay [10], in assay [11], in assay [12] and in assay [13]. For the same compound, the result in assay [14], in assay [15], in assay [16], in [17], in assay [18] and in assay [19] was inactive. Besides, the compound was called inactive in assay [20]. Also, the AC50 in [7] is 31.9 µM (active).
For the compound `Cn1cccc1`, the call in assay [1], in assay [2], in [3], in assay [4], in [5] and in [6] was inactive. For the same compound, the result in assay [8], in [9], in [10], in [11], in [12] and in [13] was inactive. Also, the call in [14], in assay [15], in [16], in assay [17], in [18] and in assay [19] was inactive. Moreover, the compound was classed as inactive in assay [20]. The AC50 in assay [7] was 26.4 µM (active).
